# Reference: PubChem BioAssay AID492998 (Southern Research Specialized Biocontainment Screening …, 2010)
# Screen size: about 2,300 compounds; about 550 (24%) were called active. How the calls were made is not given here. Only a sample is shown. Results with a measured potency or affinity are listed apart.
# Assay: Vero E6 cell cytotoxicity, dose response, cytotoxicity control for non-replicating M. tuberculosis project, secondary assay (AID 492998)
# Conditions: series mostly up to 20 µM
row,Compound,outcome
1,c1ccc(-c2nnc(SCc3cn4ccsc4n3)o2)cc1,inactive
2,CCS(=O)(=O)c1ncc(Cl)c(C(=O)Nc2ccc(C)cc2)n1,inactive
3,CCCCn1c(N)c(-c2nc3ccccc3o2)c2c([N+](=O)[O-])nn(CC)c(=O)c21,inactive
4,CCOC(=O)c1sc(NC(=O)CCN2CC(C)OC(C)C2)c(C(=O)OCC)c1C (stereo not given),inactive
5,CCCNC(=O)NC(=O)COc1ccc(-c2ccc(C#N)cc2)cc1,inactive
6,Cc1ccc(NCCC(=O)c2cccs2)cc1Cl,inactive
7,Cc1ccc(Sc2ncccc2N)cc1,inactive
8,Oc1ccccc1CN1CCCC(N2CCN(c3cccc(C(F)(F)F)c3)CC2)C1 (stereo not given),inactive
9,CC(/C=C\C=C\c1ccccc1)=N\NC(=O)c1cncc(Br)c1,inactive
10,CC(C)c1ccc(/C=N/NC(=O)c2ccccn2)cc1,inactive
11,Cc1ccnc(NC(=O)CCc2c[nH]c3ccccc23)c1,inactive
12,COc1ccc2oc(=O)c(/C(C)=N/NC(=O)c3ccncc3)cc2c1,inactive
13,C/C(=N\Nc1cccc2cccnc12)c1ccccn1,inactive
14,C/C(=N\Nc1ccc(Cl)cc1)c1ccccn1,inactive
15,COc1cc(/C=N/NC(=O)c2ccccn2)ccc1OC(=O)c1cccs1,inactive
16,O=C(CCc1c[nH]c2ccccc12)Nc1ncccc1O,inactive
17,CCCn1nnnc1NC(=O)COc1ccc(Br)cc1,inactive
18,Cc1ccccc1-n1c(C)cc(/C=N/NC(=O)c2ccncc2)c1C,inactive
19,O=[N+]([O-])c1ncccc1Oc1nc(-c2cccnc2)nc2ccccc12,inactive
20,Clc1ccccc1OCc1nnc(-c2ccccc2)o1,inactive
21,CCOC(=O)/C=C1\Nc2ccccc2OC1=O,inactive
22,N=c1oc2ccccc2cc1C(=O)Nc1ccccc1,inactive
23,N#CC(C(=O)Nc1ccccc1)=C1Nc2ccccc2N1,inactive
24,Cc1ccc(OC(=O)c2ccc(Br)o2)cc1,inactive

row,Compound,outcome
1,CCC(=O)c1ccc(OCC(=O)OCC(=O)c2cc(C)n(C3CC3)c2C)cc1,inactive
2,CC(C)(C)NCc1cc(Br)ccc1OCc1cccs1,inactive
3,O=C(OCC(=O)N1CCN(c2ccccc2)CC1)c1cnc(Cl)c(Cl)c1,inactive
4,O=C(NCc1ccco1)c1nc2ccccc2s1,inactive
5,O=C1CC(N2CCN(c3ccccc3)CC2)C(=O)N1CCc1ccccc1 (stereo not given),inactive
6,COC(=O)COc1ccc(-c2ccccc2)cc1C=O,inactive
7,CC(C)(O)C#Cc1ccc(C(=O)Nc2ccc3c(c2)OCO3)s1,inactive
8,N/N=C(/Cc1nc2ccccc2[nH]1)c1ccc([N+](=O)[O-])cc1,inactive
9,O=[N+]([O-])c1ccc2nc(SCc3cn4ccccc4n3)[nH]c2c1,inactive
10,C#CCSc1nnc(-c2ccc([N+](=O)[O-])cc2)o1,inactive
11,O=C(Nc1nc2ccccc2[nH]1)c1cccc([N+](=O)[O-])c1,inactive
12,CC1(C)CC(=O)C(C2NCCc3ccccc32)=C(O)C1 (stereo not given),inactive
13,CCCOc1ccc(N2CC(C(=O)Nc3ccccn3)CC2=O)cc1 (stereo not given),inactive
14,COc1ccc(/C=N/NC(=O)C(=O)NCc2cccnc2)cc1OC,inactive
15,COc1cc(OC)c2c(OC)cccc2n1,inactive
16,CC(C)(C)Sc1ccc2nc3c(n2c1)CCCC3,inactive
17,CC(/C=C/c1ccc2c(c1)OCO2)=N/NC(=O)C1COc2ccccc2O1 (stereo not given),inactive
18,CCOC(=O)Cn1nc(/C=C/c2ccccc2)ccc1=O,inactive
19,CCOc1cccc2cc(C(=O)NC(C)c3ccccc3)c(=N)oc12 (stereo not given),inactive
20,O=C(N/N=C/c1ccc(O)cc1)c1cccc(C(F)(F)F)c1,inactive
21,O=C(Nc1nnc(C2=COCCO2)o1)c1cccc(C(F)(F)F)c1,inactive
22,Nc1ccccc1Nc1ccccc1,inactive
23,CCCCCCOC(=O)C(C#N)c1nc2ccccc2nc1N1CCN(CC)CC1 (stereo not given),inactive
24,CCCn1c(O)c(N=NC(=O)c2ccco2)c2ccccc21,inactive

row,Compound,outcome
1,CCc1ccc(N2C(=O)CC(N3CCC(C(=O)OC)CC3)C2=O)cc1 (stereo not given),inactive
2,O=C(NCCc1c[nH]c2ccccc12)c1cc2ccccc2oc1=O,inactive
3,O=C(CNC(=O)c1ccccc1)OC1CCCCC1,inactive
4,Cc1cc(C)cc(OCC(=O)N/N=C/c2ccc([N+](=O)[O-])o2)c1,inactive
5,CCCCCCCC(=O)N/N=C/c1ccc([N+](=O)[O-])o1,inactive
6,O=C(CCSc1nnc(-c2ccccc2)o1)N1CCOCC1,inactive
7,Cc1cc(C)n2nc(N)c(N=Nc3ccccc3)c2n1,inactive
8,CCC(C)n1nnc2c(=O)oc3ccccc3c21 (stereo not given),inactive
9,CCOc1ccc(NC(=O)COC(=O)C2(C)CC2(Cl)Cl)c([N+](=O)[O-])c1 (stereo not given),inactive
10,N#Cc1cc(N)ccc1-n1cccc1,inactive
11,N/C(=N\OC(=O)CC1CCCCC1)c1ccncc1,inactive
12,CC(C)CN1C(=O)CC(Sc2ccccc2C(=O)O)C1=O (stereo not given),inactive
13,O=C1CC(N2CCC(c3nc4ccccc4o3)CC2)C(=O)N1 (stereo not given),inactive
14,COc1ccccc1NC(=O)CCN1CCN(c2ccc(Cl)cc2)CC1,inactive
15,CC(C)n1c(=S)[nH]c2ccccc2c1=O,inactive
16,Cn1cccc1/C=N/NC(=O)c1ccncc1,inactive
17,O=C(N/N=C/c1ccc([N+](=O)[O-])s1)c1ccccc1,inactive
18,Cc1ccc(C(=O)N/N=C/C=C/c2ccccc2)cc1,inactive
19,Cc1ccc(C(=O)N/N=C\c2ccc(-c3ccc(Cl)cc3)o2)cn1,inactive
20,Cc1ccc(C(=O)N/N=C\c2ccc[nH]2)cn1,inactive
21,O=C(N/N=C/c1ccc(Br)s1)c1cccnc1,inactive
22,COc1cccc(-c2nc(C=O)cs2)c1,inactive
23,CCCOc1ccc(N2C(=O)CC(N3CCCC(C(=O)N4CCCC4)C3)C2=O)cc1 (stereo not given),inactive
24,COC(=O)CN(C#N)c1nc(SC)nc(N(C)C)n1,inactive

row,Compound,outcome
1,CC(C)C[C@H]1CN=C(Nc2ccccc2)N1CCCC1CCCCC1,inactive
2,CCSc1nc(O)c(C2OC(=O)c3c2ccc(OC)c3OC)c(=O)n1-c1ccccc1 (stereo not given),inactive
3,CCOc1cccc2cc(C(=O)Nc3nccs3)c(=O)oc12,inactive
4,O=C(CN1CCC(NC(=O)c2cccc(F)c2)CC1)Nc1ccc(Br)cc1,inactive
5,Cc1ccc(/C=N/NC(=O)c2ccncc2)s1,inactive
6,O=C(N/N=C/c1ccc(Br)s1)c1ccncc1,inactive
7,CC(=O)N1N=C(c2ccccc2)OC1c1ccc([N+](=O)[O-])s1 (stereo not given),inactive
8,Cc1onc(-c2ccccc2)c1C(=O)Nc1nnc(COc2ccc(Cl)cc2)s1,inactive
9,O=C(Nc1ccccc1)c1cc2ccccc2o1,inactive
10,CN(C)Cc1ccccc1Sc1ccc(Br)cc1,inactive
11,CC(C)(NO)/C(=N\O)c1ccccc1,inactive
12,CCCOC(=O)c1ccc(-c2ccc(C=O)o2)cc1,inactive
13,Cc1ccc2nc3c(c(N)c2c1)CCN3c1ccccc1,inactive
14,C=C(C)C1Cc2c(C)nn(-c3nc(C)cc(C)n3)c2C1 (stereo not given),inactive
15,CCc1nnc(N/N=C/c2ccc(-c3ccc([N+](=O)[O-])cc3)o2)n1N,inactive
16,Cc1cccc(NC(=O)COC(=O)c2cc3ccccc3oc2=O)c1,inactive
17,CCOc1cccc2cc(C(=O)NCc3ccccc3)c(=N)oc12,inactive
18,Cc1ccc(N=Nc2c(C)[nH]n(C(N)=S)c2=O)cc1C,inactive
19,O=C(c1ccc(-c2ccc([N+](=O)[O-])cc2)o1)N1CCN(S(=O)(=O)c2cccs2)CC1,inactive
20,COc1cccc(NC(=O)c2ccc(-c3ccc([N+](=O)[O-])cc3)o2)c1,inactive
21,COc1ccccc1C(=O)OCC(=O)Nc1ccc(Cl)cn1,inactive
22,CC(C)(C)NC(=O)c1ccc(NC(=O)c2ccccc2-c2ccccc2C(=O)O)cc1,inactive
23,CN1CCC(O)(c2ccc(Cl)cc2)C(C(=O)c2ccc(Cl)cc2)C1 (stereo not given),inactive
24,Cc1nc(Cl)nc(N(C)c2ccccc2)c1[N+](=O)[O-],inactive

row,Compound,outcome
1,Cc1nnc(NC(=O)c2ccc3ccccc3c2)o1,inactive
2,N/C(=N/OC(=O)c1ccc(Cl)cc1)c1ncc([N+](=O)[O-])s1,inactive
3,O=C(Cn1cc([N+](=O)[O-])nc1[N+](=O)[O-])N1CCN(c2ccccc2)CC1,inactive
4,Cc1cc(C=C2C(=O)NC(=S)NC2=O)c(C)n1C1CCCC1,inactive
5,CSc1nc2ccc(NC(=O)C3CC(=O)N(Cc4ccccc4)C3)cc2s1 (stereo not given),inactive
6,CC1CCN(CCc2nc3cc(NC(=O)COc4ccc(Cl)cc4)ccc3n2C)CC1,inactive
7,NC(=S)n1[nH]c(-c2ccc([N+](=O)[O-])cc2)c(N=Nc2ccc(O)cc2)c1=O,inactive
8,COC(=O)c1ccc(CSc2nnc(-c3ccncc3)o2)o1,inactive
9,CCOC(=O)COc1ccc(/C=C2\NC(=S)N(CC)C2=O)cc1,inactive
10,FC(F)(F)c1ccc(NCCc2ccccc2)nc1,inactive
11,O=C(COc1ccc(F)cc1)N/N=C/c1cccc2cccnc12,inactive
12,O=C1/C(=C/c2cccs2)COc2ccccc21,inactive
13,Brc1ccc(OCCCCN2CCCCC2)cc1,inactive
14,Cc1occc1C(=O)N/N=C/C(Br)=C\c1ccccc1,inactive
15,O=C(CN1CCCCC1)Nc1nnc(-c2ccc([N+](=O)[O-])cc2)s1,inactive
16,N#Cc1nc(-c2cccs2)oc1NCCc1ccccc1,inactive
17,COc1cc(N=c2ssnc2Cl)cc(OC)c1OC,inactive
18,N=c1n(CCN2CCCCC2)c2ccccc2n1CC(=O)c1ccc(Cl)c(Cl)c1,inactive
19,O=C1Nc2cc(C(=O)NCCCN3CCOCC3)ccc2S/C1=C/c1cccc(Cl)c1,inactive
20,COCCOC(=O)c1c(C)oc2ccc(OC(=O)c3ccco3)cc12,inactive
21,O=C(Nc1ncc(Cc2ccccc2)s1)C1=NCCN1,inactive
22,OCC#CCSc1nnc(-c2ccc(Br)cc2)o1,inactive
23,CCN(CC)c1ccc2c(c1)oc(=O)c1c(Cl)cc(=O)oc12,inactive
24,CN(CCOCCOc1ccc(F)cc1)Cc1ccccc1,inactive
